# PLK1 PBD block = PLK1 (human) polo-box domain binding inhibition | P53350 | Plk1 PBD binding of FITC phosphopeptide, fluorescence polarization | Potency, µM, usual class: inhibitors | 2.8% of 360,000 active | AID 720504; note: series mostly up to about 57 µM; nearly all actives have a fitted effect of over 65% in size
# Target sequence (P53350 whole entry, looked up, the tested form may be a part): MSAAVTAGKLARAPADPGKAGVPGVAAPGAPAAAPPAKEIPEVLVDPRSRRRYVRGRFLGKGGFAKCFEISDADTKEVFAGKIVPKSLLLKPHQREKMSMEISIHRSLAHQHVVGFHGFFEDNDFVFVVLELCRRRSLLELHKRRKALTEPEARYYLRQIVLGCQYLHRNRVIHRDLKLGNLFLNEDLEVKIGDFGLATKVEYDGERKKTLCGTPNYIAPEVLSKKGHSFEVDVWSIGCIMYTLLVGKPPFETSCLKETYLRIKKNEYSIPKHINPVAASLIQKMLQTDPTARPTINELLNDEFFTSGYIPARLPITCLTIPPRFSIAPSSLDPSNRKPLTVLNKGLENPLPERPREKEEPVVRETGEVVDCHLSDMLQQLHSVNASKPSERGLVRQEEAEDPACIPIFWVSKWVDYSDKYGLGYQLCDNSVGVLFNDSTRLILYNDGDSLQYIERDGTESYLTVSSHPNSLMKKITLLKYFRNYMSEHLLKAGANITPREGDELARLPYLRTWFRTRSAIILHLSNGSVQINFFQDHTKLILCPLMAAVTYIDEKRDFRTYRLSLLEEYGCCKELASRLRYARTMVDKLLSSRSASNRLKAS
# VDR inhibitor = blocks the human vitamin D receptor. VDR-SRC2-3 peptide fluorescence polarization, 2 h. Potency, µM, actives largely listed as inhibitors. 0.93% of 400,000 active
#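 Inhibition of the VDR/SRC2-3 peptide interaction is quantified by fluorescence polarization. Compounds (23 nl, pintool) incubate with the reagents for 2 hours at ambient room temperature.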
# 12-LOX inh = inhibitors of human 12S-lipoxygenase ALOX12 | purified 12hLO, xylenol orange hydroperoxide absorbance | Potency, µM (series often up to 108 µM), most hits filed as inhibitors | 1.1% of 580,000 active | AID 1671190
#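 Hydroperoxide product was detected by ferrous iron/xylenol orange as the 573 to 405 nm absorbance ratio. Arachidonic acid at 40 uM (final) was turned over for 30 min at room temperature by 150 nM human 12hLO, pH 7.0 Hepes buffer, after 15 min compound preincubation.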
# GCN5L2 inh = blocks human GCN5L2 histone acetyltransferase; Q92830; GCN5L2 HAT assay, ThioGlo1 CoA-SH fluorescence; Potency, µM (titrated, usually from 58.9 µM), actives largely listed as inhibitors; 0.21% of 390,000 active
#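 qHTS, 1536-well. 20nM enzyme, pH 7.5 HEPES/EDTA/Tween-20 buffer; 15 min compound preinc., RT. Start: 75uM H3(1-25), 70uM AcCoA, 50uM ThioGlo1. Read Ex340/Em540 at t=0 (autofluorescence flag) and t=20 min.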
# A number is an active result; - = inactive; ? = inconclusive; . = no result given; ! = not confirmed by another sample; [ ] = remark or other dose. Compounds with a hit are over-represented: about 3% of the library has one in this group of screens. Calls come from the whole dose curve; as a rule, active = well fitted curve in the direction sought with a large enough effect; inconclusive = small, poorly fitted or top-dose-only effect, or another doubt; inactive = no such curve, though single readings can be large; an effect the other way counts as inactive or inconclusive.
SMILES,PLK1 PBD block,VDR inhibitor,12-LOX inh,GCN5L2 inh
Oc1ccccc1Oc1ncc(Br)c(Cl)n1,-,-,32µM,-
COc1ccc2nc(NC(=S)N(C)C)sc2c1,5.3µM,?,7.9µM,-
CCOc1ccc(OCC(O)CN2CCN(c3ccc(C(F)(F)F)cn3)CC2)cc1 (stereo unspecified),.,.,-,.
O=C(CSc1n[nH]c(=O)[nH]c1=O)Nc1ccc2c(c1)C(=O)c1ccccc1C2=O,6.7µM,?,-,?
O=C1NC(=O)/C(=C/c2ccc(N3CCOCC3)o2)N1,-,79µM,?,-
COCCNc1oc(-c2ccc(S(=O)(=O)N3CCC(C)CC3)cc2)nc1C#N,.,.,-,.
CCOC(=O)CNC(=O)CSc1nc(-c2cccc(C)c2)ns1,11µM,79µM,?,-
O=c1cc(CSc2nnnn2-c2ccccc2)[nH]n1-c1ccc(F)cc1,.,.,18µM,.
CN1CCN(c2oc(-c3cccs3)nc2C#N)CC1,.,.,-,.
CCn1cc(/C=C(\NC(=O)c2ccc(OC)c(OC)c2)C(=O)N2CCOCC2)c2ccccc21,26.7µM,-,?,-
Cc1cccc(OC[C@H]2C[C@@H](NCc3cccc4c3OCO4)[C@H](O)[C@@H]2O)n1,.,.,20µM,.
COc1cccc(NC(=O)c2cn(C)c(=O)c3cc(OC)c(OC)cc23)c1,3µM,-,-,-
Nc1[nH]n(-c2ccccc2)c(=O)c1N=Nc1ccc2ncsc2c1,27µM,?,-,-
Cc1c(-n2nnnc2SC(C)c2ccccc2)c(=O)n(-c2ccccc2)n1C (stereo unspecified),.,.,-,.
CC1(C)CC(=O)C(C(c2cccc([N+](=O)[O-])c2)C2C(=O)CC(C)(C)CC2=O)C(=O)C1,-,?,-,-
COc1cc(NC(=O)c2cccnc2SC)cc(OC)c1OC,-,-,-,-
CCCCCCCCS(=O)CCCCCCCO (stereo unspecified),.,.,-,.
COc1cc(/C=C2\SC(=S)N(CCC(=O)Nc3ccc(O)cc3)C2=O)cc(OC)c1OC,30µM,-,-,-
CCc1ccc2[nH]c3nc(SCCN4CCOCC4)nnc3c2c1,23.8µM,?,-,-
CCOc1ccccc1NC(=O)C(=O)NCCC1=CCCCC1,26.7µM,-,-,-
CCCCOc1ccc(C(=O)Nc2ccc3oc(=O)ccc3c2)cc1,.,.,-,.
COc1cc(/C=C2\SC(c3ccc(C)cc3)=NC2=O)ccc1O,-,?,6.31µM,?
COc1cc(/C=C2/C(=O)NN(c3ccc(F)cc3)C2=O)cc(Cl)c1O,29.9µM,?,?,-
CC(C)c1ccc(N(CC(=O)O)S(=O)(=O)c2cccnc2)cc1,26.7µM,-,-,-
CCCCc1nnc(NC(=O)c2cc(=O)[nH]c3ccccc23)s1,.,.,-,.
SMILES,PLK1 PBD block,VDR inhibitor,12-LOX inh,GCN5L2 inh
CNC(=O)COC(=O)c1cc(-c2ccco2)nc2ccccc12,23.8µM,?,?,-
c1ccc(-c2cc3nc(NCc4ccc5c(c4)OCO5)ccn3n2)cc1,-,.,-,.
COc1cc(CNc2ccc(N3CCOCC3)c(C(=O)O)c2)cc(Cl)c1OC,.,.,-,.
FC(F)(F)c1cccc(NC(=S)NC(c2ccccc2)c2ccccc2)c1,-,-,35µM,-
Fc1cc(F)c(F)c(SCCc2ccncc2)c1F,?,50µM,?,.
COc1ccc(CCNC(=O)C2CCN(S(=O)(=O)c3cccc4cccnc34)CC2)cc1OC,27µM,-,.,-
CCCC1=[N+](CC(=O)c2ccccc2)CCn2c(C)ccc21,-,-,-,-
O=c1ccc(N=Nc2ccccc2)ccc1O,-,-,45µM,-
CCN(CC)c1ccc(/C=N/Nc2cccc(C)c2)c(O)c1,?,?,?,-
COc1ccccc1CNc1nc(-c2ccc3c(c2)OCO3)nc2ccccc12,.,-,?,-
Cc1nnc(SCC(=O)NC2CCCCC2)[nH]c1=O,-,-,-,-
CSC1=N/C(=C\c2ccc(Br)o2)C(=O)S1,-,-,?,-
NC(=O)C1=C(c2ccccc2)c2ccccc2C1=O,4.2µM,40µM,?,.
O=C(O)/C=C/c1cn(Cc2ccccc2)nc1-c1ccccc1,-,-,-,-
O=C(Nc1ccc(Cl)cc1C(F)(F)F)c1ccc(Cl)cc1Cl,.,.,-,.
Cc1ccc(-c2nc(N)nc(N)n2)c(C)c1,-,-,-,-
CC(OC(=O)c1ccc2c(c1)NC(=O)CS2)C(=O)NC1CCCC1 (stereo unspecified),.,.,-,.
COc1ccc(-c2noc(-c3cccn3CC(=O)N3CCC(C)CC3)n2)cc1F,.,.,-,.
CN(CC(=O)N1CCCC1)C(=O)c1ccc(S(=O)(=O)NCc2ccco2)cc1,.,.,-,.
C=CCn1c(SCC(=O)NC2CC2)nc2sc(CC)cc2c1=O,27µM,-,-,-
COc1cccc(-c2cc(C(=O)NCCCN3CCOCC3)c3ccccc3n2)c1,.,.,-,.
NS(=O)(=O)c1ccc(NC(=O)c2c(F)cccc2Cl)cc1,-,-,-,-
O=c1[nH]c(=O)n(Cc2ccc(Oc3ccccc3)cc2)cc1Br,.,.,-,-
Cc1ccc([N+](=O)[O-])cc1N=C1C(=O)Nc2ccccc21,-,25µM,-,-
CC1=NOC(=O)/C1=C\c1ccc(-c2ccc(Br)cc2C(=O)O)o1,2.67µM,79.4µM,?,?
SMILES,PLK1 PBD block,VDR inhibitor,12-LOX inh,GCN5L2 inh
Cc1c(C(=O)OCc2ccccc2)sc(=S)n1C,.,.,-,.
COc1ccc(C(=O)Oc2cc(C)c(Cl)cc2C(C)C)cc1,.,.,-,.
CCc1nnc(CC)n1N,.,.,-,.
Clc1ccc(SCCCCN2CCNCC2)cc1,24µM,-,?,-
COc1cc(C(C2=C(O)CC(C)(C)CC2=O)C2C(=O)CC(C)(C)CC2=O)cc(OC)c1OC (stereo unspecified),18.9µM,?,-,-
COc1ccccc1/C=C/C(=O)N[C@@H]1C[C@H]2CC[C@@H]1C2,.,.,-,.
COc1cc(Cl)ccc1NC(=S)N(CCCN1CCOCC1)Cc1cn(C)c2ccccc12,5.3µM,?,-,-
C=CCNc1nc(-c2ccc3c(c2)OCCO3)cs1,-,-,?,.
CCOC(=O)c1cc(C#N)c(Oc2cccc(C(F)(F)F)c2)nc1-c1ccccc1,23.8µM,-,?,-
C/C(=N\NC(=O)c1ccncc1)c1ccc(N2CCOCC2)cc1,-,-,-,-

# From PubChem
